# Data: the supplement of paper PMC4022240
# ± gives the standard deviation.
# T1: HaloTag-ATRX ADD domain (163-292)
# T1 chain: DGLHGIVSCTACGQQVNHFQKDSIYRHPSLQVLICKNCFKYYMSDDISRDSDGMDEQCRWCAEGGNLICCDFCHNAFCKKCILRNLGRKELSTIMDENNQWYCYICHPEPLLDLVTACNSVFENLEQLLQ
# What was measured:
# Assay in all cases: peptide microarray binding signal (635 nm), min-max normalized on array (fraction of array maximum); higher = stronger binding
# [1] = biological target: T1, HaloTag-ATRX ADD domain (163-292)
# How it was run: (§1)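 For each library, binding signal was taken as the triplicate-spot mean intensity and then min-max scaled. Spots of histone 13-mer peptide–cellulose conjugates on nitrocellulose, printed in triplicate with a Cy3 tracer, were probed for 1 h at 4°C with either biotin-labelled HaloTag reader fusions (10 nM to 1 μM) and streptavidin-Alexa Fluor 647 or rabbit histone antibodies (1:10,000 to 1:2,000) and anti-rabbit Alexa 647. Readout at 635 nm came from an Axon GenePix 4000B.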
# [2] = biological target: HaloTag-ING2 PHD (mouse Ing2 200-280)
# How it was run: as §1
# [3] = biological target: anti-H3K4me3 antibody ab8580
# How it was run: as §1
# [4] = biological target: anti-H3K9me3 antibody ab8898
# How it was run: as §1
# [5] = peptide region: H4 38-50, peptide modifications: H4K44me3 H4R45me2s, binder concentration: 1:2,000 dilution
# [6] = peptide region: H4 38-50, peptide modifications: H4K44me3 H4R45me2s, binder concentration: 1:10,000 dilution
# [7] = peptide region: Unmod H1 variant, binder concentration: 50 nM
# [8] = peptide region: Unmod H1 variant, binder concentration: 500 nM
# [9] = peptide region: Unmod H1 variant, binder concentration: 10 nM
# [10] = peptide region: Unmod H1 variant, binder concentration: 100 nM
# [11] = peptide region: Unmod H1 variant, binder concentration: 1:2,000 dilution
# [12] = peptide region: Unmod H1 variant, binder concentration: 1:10,000 dilution
# [13] = peptide region: H4 38-50, peptide modifications: H4K44me3 H4R45me2a, binder concentration: 1:2,000 dilution
# [14] = peptide region: H4 38-50, peptide modifications: H4K44me3 H4R45me2a, binder concentration: 1:10,000 dilution
# [15] = peptide region: H4 38-50, peptide modifications: H4R45me1, binder concentration: 1:2,000 dilution
# [16] = peptide region: H4 38-50, peptide modifications: H4R45me1, binder concentration: 1:10,000 dilution
# [17] = peptide region: H4 53-65, peptide modifications: H4K59ac, binder concentration: 1:2,000 dilution
# [18] = peptide region: H4 53-65, peptide modifications: H4K59ac, binder concentration: 1:10,000 dilution
binder,measurement,setting,value
ARRGGVKRISGLI [H4 38-50 A R R G G V Kme3 Rme2s I S G L I],peptide microarray binding signal,"[1]; peptide region: H4 38-50, peptide modifications: H4K44me3 H4R45me2s, binder concentration: 50 nM",0.00533 ± 8.8e-05
same,peptide microarray binding signal,"[1]; peptide region: H4 38-50, peptide modifications: H4K44me3 H4R45me2s, binder concentration: 500 nM",0.0131 ± 0.0006
same,peptide microarray binding signal,"[2]; peptide region: H4 38-50, peptide modifications: H4K44me3 H4R45me2s, binder concentration: 10 nM",0.0355 ± 0.0027
same,peptide microarray binding signal,"[2]; peptide region: H4 38-50, peptide modifications: H4K44me3 H4R45me2s, binder concentration: 100 nM",0.0541 ± 0.0061
same,peptide microarray binding signal,[3]; [5],0.0265 ± 0.0032
same,peptide microarray binding signal,[3]; [6],0.0193 ± 0.0017
same,peptide microarray binding signal,[4]; [5],0.0291 ± 0.0028
same,peptide microarray binding signal,[4]; [6],0.0206 ± 0.0014
SHYKVGENADSQI [Unmod H1 variant S H Y K V G E N A D S Q I],peptide microarray binding signal,[1]; [7],0.00937 ± 0.00014
same,peptide microarray binding signal,[1]; [8],0.00671 ± 0.00048
same,peptide microarray binding signal,[2]; [9],0.00197 ± 2.3e-05
same,peptide microarray binding signal,[2]; [10],0.00298 ± 0.00012
same,peptide microarray binding signal,[3]; [11],0.000227 ± 4.2e-06
same,peptide microarray binding signal,[3]; [12],0.000571
same,peptide microarray binding signal,[4]; [11],0.000181
same,peptide microarray binding signal,[4]; [12],0.000404 ± 4.4e-06
ARRGGVKRISGLI [H4 38-50 A R R G G V Kme3 Rme2a I S G L I],peptide microarray binding signal,"[1]; peptide region: H4 38-50, peptide modifications: H4K44me3 H4R45me2a, binder concentration: 50 nM",0.00524 ± 0.00017
same,peptide microarray binding signal,"[1]; peptide region: H4 38-50, peptide modifications: H4K44me3 H4R45me2a, binder concentration: 500 nM",0.00852 ± 0.00069
same,peptide microarray binding signal,"[2]; peptide region: H4 38-50, peptide modifications: H4K44me3 H4R45me2a, binder concentration: 10 nM",0.0304 ± 0.0024
same,peptide microarray binding signal,"[2]; peptide region: H4 38-50, peptide modifications: H4K44me3 H4R45me2a, binder concentration: 100 nM",0.0612 ± 0.0075
same,peptide microarray binding signal,[3]; [13],0.0239 ± 0.0068
same,peptide microarray binding signal,[3]; [14],0.016 ± 0.00029
same,peptide microarray binding signal,[4]; [13],0.0197 ± 0.0016
same,peptide microarray binding signal,[4]; [14],0.009686 ± 5.3e-05
AEKNRAGSSRQSI [Unmod H1 variant A E K N R A G S S R Q S I],peptide microarray binding signal,[1]; [7],0.0112 ± 0.00071
same,peptide microarray binding signal,[1]; [8],0.0179 ± 0.0034
same,peptide microarray binding signal,[2]; [9],0.00495 ± 0.00025
same,peptide microarray binding signal,[2]; [10],0.00943 ± 0.0026
same,peptide microarray binding signal,[3]; [11],0.000453 ± 4.1e-05
same,peptide microarray binding signal,[3]; [12],0.000913 ± 1.6e-05
same,peptide microarray binding signal,[4]; [11],0.000544 ± 1.5e-05
same,peptide microarray binding signal,[4]; [12],0.00219 ± 0.00045
ARRGGVKRISGLI [H4 38-50 A R R G G V K Rme I S G L I],peptide microarray binding signal,"[1]; peptide region: H4 38-50, peptide modifications: H4R45me1, binder concentration: 50 nM",0.00486 ± 6.2e-05
same,peptide microarray binding signal,"[1]; peptide region: H4 38-50, peptide modifications: H4R45me1, binder concentration: 500 nM",0.0107 ± 0.00046
same,peptide microarray binding signal,"[2]; peptide region: H4 38-50, peptide modifications: H4R45me1, binder concentration: 10 nM",0.01247 ± 0.00012
same,peptide microarray binding signal,"[2]; peptide region: H4 38-50, peptide modifications: H4R45me1, binder concentration: 100 nM",0.0215 ± 0.0011
same,peptide microarray binding signal,[3]; [15],0.00306 ± 5.9e-05
same,peptide microarray binding signal,[3]; [16],0.00508 ± 7.3e-05
same,peptide microarray binding signal,[4]; [15],0.0021 ± 4.5e-05
same,peptide microarray binding signal,[4]; [16],0.0019 ± 3.6e-05
SDMIVAAIQAEKN [Unmod H1 variant S D M I V A A I Q A E K N],peptide microarray binding signal,[1]; [7],0.0102 ± 0.00022
same,peptide microarray binding signal,[1]; [8],0.00514 ± 0.00038
same,peptide microarray binding signal,[2]; [9],0.00555 ± 0.00034
same,peptide microarray binding signal,[2]; [10],0.00326 ± 5.1e-05
same,peptide microarray binding signal,[3]; [11],0.00111 ± 2.4e-05
same,peptide microarray binding signal,[3]; [12],0.00126 ± 4.3e-05
same,peptide microarray binding signal,[4]; [11],0.000559 ± 2.9e-05
same,peptide microarray binding signal,[4]; [12],0.00104 ± 2.1e-05
AKPKRAKASKKST [Unmod H1 variant A K P K R A K A S K K S T],peptide microarray binding signal,[1]; [7],0.0106 ± 0.0005
same,peptide microarray binding signal,[1]; [8],0.018 ± 0.00086
same,peptide microarray binding signal,[2]; [9],0.00334 ± 4.8e-05
same,peptide microarray binding signal,[2]; [10],0.00638 ± 0.0014
same,peptide microarray binding signal,[3]; [11],0.000378 ± 1.4e-05
same,peptide microarray binding signal,[3]; [12],0.000913 ± 2.8e-05
same,peptide microarray binding signal,[4]; [11],0.000347 ± 7e-06
same,peptide microarray binding signal,[4]; [12],0.000634
ETRGVLKVFLENV [H4 53-65 E T R G V L Kac V F L E N V],peptide microarray binding signal,"[1]; peptide region: H4 53-65, peptide modifications: H4K59ac, binder concentration: 50 nM",0.00241 ± 3.2e-05
same,peptide microarray binding signal,"[1]; peptide region: H4 53-65, peptide modifications: H4K59ac, binder concentration: 500 nM",0.00333 ± 0.00022
same,peptide microarray binding signal,"[2]; peptide region: H4 53-65, peptide modifications: H4K59ac, binder concentration: 10 nM",0.00997 ± 0.0024
same,peptide microarray binding signal,"[2]; peptide region: H4 53-65, peptide modifications: H4K59ac, binder concentration: 100 nM",0.00425 ± 0.00013
same,peptide microarray binding signal,[3]; [17],0.00104 ± 4.9e-05
same,peptide microarray binding signal,[3]; [18],0.00143 ± 4.8e-05
same,peptide microarray binding signal,[4]; [17],0.000529 ± 1.3e-05
same,peptide microarray binding signal,[4]; [18],0.00104 ± 2.1e-05
KKSTDHPKYSDMI [Unmod H1 variant K K S T D H P K Y S D M I],peptide microarray binding signal,[1]; [7],0.01 ± 7.3e-05
same,peptide microarray binding signal,[1]; [8],0.00895 ± 0.0005
same,peptide microarray binding signal,[2]; [9],0.00269 ± 3e-05
same,peptide microarray binding signal,[2]; [10],0.00418 ± 0.00013
same,peptide microarray binding signal,[3]; [11],0.000717 ± 7.3e-05
same,peptide microarray binding signal,[3]; [12],0.000856 ± 1.8e-05
same,peptide microarray binding signal,[4]; [11],0.000196 ± 2.1e-06
same,peptide microarray binding signal,[4]; [12],0.00075 ± 7.9e-06
TENSTSAPAAKPK [Unmod H1 variant T E N S T S A P A A K P K],peptide microarray binding signal,[1]; [7],0.0132 ± 0.00019
same,peptide microarray binding signal,[1]; [8],0.0173 ± 0.002
same,peptide microarray binding signal,[2]; [9],0.005132 ± 2.5e-05
same,peptide microarray binding signal,[2]; [10],0.00694 ± 0.00038
same,peptide microarray binding signal,[3]; [11],0.000906 ± 4.9e-05
same,peptide microarray binding signal,[3]; [12],0.00188 ± 3.5e-05
same,peptide microarray binding signal,[4]; [11],0.00136 ± 1.7e-05
same,peptide microarray binding signal,[4]; [12],0.0015 ± 2.5e-05
